Entries with a potency or affinity are not part of this list. Records with an inconclusive call do not appear. Activity calls are given as the source filed them.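 How the source made its calls: active means signal loss with fitted half-maximal concentration at or below twice the top valid tested dose in every test run; inconclusive means runs disagree, flat 30 to 70% signal loss, or poor fit; inactive means all runs flat, opposite direction, or potency beyond limit.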
test: general mammalian cell viability loss – inhibitor set, cherry-pick, set 2, cytotoxicity control for miR-122 modulator project, dose response (AID 720697); settings: HEK293T viability, CellTiter-Glo luminescence, 48 h; series mostly up to 26 µM

| SMILES | outcome |
| --- | --- |
| CN1C(=O)c2cc(NS(=O)(=O)c3ccc(Cl)cc3)ccc2OC[C@H]2O[C@H](CC(=O)N3CCc4ccccc4C3)CC[C@@H]21 | inactive |
| COC(=O)C[C@@H]1CC[C@@H]2[C@@H](COc3ccc(NS(=O)(=O)c4ccccc4F)cc3C(=O)N2C)O1 | inactive |
| CCC(=O)N1[C@H](CO)[C@H](c2ccccc2)[C@@H]1CN(C(C)C)S(C)(=O)=O | inactive |
| COc1cccc(-c2ccc3c(c2)O[C@H](CN(C)C(=O)C2CCOCC2)[C@H](C)CN([C@@H](C)CO)S3(=O)=O)c1 | inactive |
| CN1C(=O)c2cc(NC(=O)c3cccc(F)c3)ccc2OC[C@H]2O[C@@H](CC(=O)O)CC[C@@H]21 | inactive |
| Cc1nn(C)cc1NC(=O)C[C@@H]1CC[C@H]2[C@@H](COc3ccc(NC(=O)Nc4cccc(Cl)c4)cc3C(=O)N2C)O1 | inactive |
| C/C=C/c1ccc([C@@H]2[C@@H](CO)N(C(C)=O)[C@H]2CN(C(=O)COC)C(C)C)cc1 | inactive |
| C[C@@H]1CN([C@H](C)CO)S(=O)(=O)c2ccc(C3=CCCC3)cc2O[C@@H]1CN(C)C(=O)c1cnccn1 | inactive |
| COCC(=O)Nc1ccc2c(c1)C(=O)N(C)[C@H]1CC[C@@H](CC(=O)NCCCN(C)C)O[C@@H]1CO2 | inactive |
| CO[C@@H]1CN(C)C(=O)c2ccc(NC(=O)c3nc4ccccc4s3)cc2OC[C@H](C)N(Cc2cccnc2)C[C@H]1C | inactive |
| COCCN(C[C@@H]1[C@H](c2ccccc2)[C@@H](CO)N1C(=O)C1CCC1)C(C)=O | inactive |
| COc1cccc(C(=O)Nc2ccc3c(c2)C(=O)N(C)[C@@H]2CC[C@H](CC(=O)NCc4ccc(F)cc4)O[C@@H]2CO3)c1 | inactive |
| CC(C)NC(=O)Nc1ccc2c(c1)C(=O)N(C)[C@H]1CC[C@H](CC(=O)NCC(F)(F)F)O[C@H]1CO2 | inactive |
| CNC(=O)C[C@H]1CC[C@@H]2[C@H](COc3ccc(NS(=O)(=O)c4ccc(F)cc4)cc3C(=O)N2C)O1 | inactive |
| C/C=C/c1ccc2c(c1)O[C@H](CN(C)C(=O)c1cnccn1)[C@H](C)CN([C@H](C)CO)S2(=O)=O | inactive |
| O=C(Nc1ccccc1F)N1[C@H](CO)[C@@H]2c3ccccc3NC[C@@H]21 | inactive |
| CN1C(=O)c2cc(NC(=O)c3cccc(F)c3)ccc2OC[C@H]2O[C@@H](CC(=O)O)CC[C@H]21 | inactive |
| O=c1c2cc(N3CCOCC3)ccc2[nH]c(=S)n1CCCN1CCCC1 | inactive |
| CN1C(=O)c2cc(NC(=O)c3ccc4c(c3)OCO4)ccc2OC[C@H]2O[C@H](CC(=O)O)CC[C@@H]21 | inactive |
| Cc1nn(C)cc1NC(=O)C[C@@H]1CC[C@@H]2[C@H](COc3ccc(NC(=O)Nc4cccc(Cl)c4)cc3C(=O)N2C)O1 | inactive |

| SMILES | outcome |
| --- | --- |
| O=C(N/N=C/c1ccco1)c1cccc(N2CCCC2=O)c1 | inactive |
| COCC(=O)N(C[C@H]1N[C@@H](CO)[C@@H]1c1ccc(C2=CCCC2)cc1)C(C)C | inactive |
| C[C@@H]1CN([C@H](C)CO)S(=O)(=O)c2ccc(-c3ccccc3)cc2O[C@@H]1CN(C)C(=O)c1ccc2c(c1)OCO2 | inactive |
| O=C(COC(=O)c1ccccc1)Nc1cc(Cl)ccc1Oc1ccccc1 | inactive |
| CCCNC(=O)C[C@@H]1CC[C@H]2[C@H](COc3ccc(NC(=O)c4ccc(C(F)(F)F)cc4)cc3C(=O)N2C)O1 | inactive |
| C[C@H](CO)N1C[C@H](C)[C@H](CN(C)CC2CCCCC2)OCCCC[C@H](C)Oc2ccc(NC(=O)Nc3cccc4ccccc34)cc2C1=O | inactive |
| CNC(=O)C[C@@H]1CC[C@@H]2[C@@H](COc3ccc(NC(=O)NC(C)C)cc3C(=O)N2C)O1 | inactive |
| CN1C(=O)c2cc(NC(=O)C3CCOCC3)ccc2OC[C@H]2O[C@H](CC(=O)NCc3ccc4c(c3)OCO4)CC[C@@H]21 | inactive |
| CCS(=O)(=O)Nc1ccc2c(c1)C(=O)N(C)[C@@H]1CC[C@@H](CC(=O)NCCCN3CCOCC3)O[C@@H]1CO2 | inactive |
| O=C(CC(F)(F)F)N1C[C@H]2[C@@H](c3ccccc31)[C@H](CO)N2C(=O)Cc1cccnc1 | inactive |
| C[C@H]1CCCCO[C@H](CN(C)Cc2ccc3c(c2)OCO3)[C@@H](C)CN([C@@H](C)CO)C(=O)c2cc(NC(=O)Nc3cccc4ccccc34)ccc2O1 | inactive |
| O=C(Nc1ccccc1)N1CCCCN2[C@@H](CO)[C@H](c3ccc(C4=CCCCC4)cc3)[C@@H]2C1 | inactive |
| N#Cc1cccc(NC(=O)Nc2cccs2)c1 | inactive |
| COc1ccc(CCNC(=O)c2c(C)cc(=O)oc2C)cc1OC | inactive |
| CN1C(=O)c2cc(NC(=O)c3cccs3)ccc2OC[C@@H]2O[C@@H](CC(=O)O)CC[C@@H]21 | inactive |
| CN1C(=O)c2cc(NC(=O)c3cccc(F)c3)ccc2OC[C@H]2O[C@H](CC(=O)O)CC[C@H]21 | inactive |
| CN(C[C@H]1N[C@@H](CO)[C@@H]1c1ccc(C2=CCCC2)cc1)C(=O)c1ccc(F)cc1 | inactive |
| CCNC(=O)Nc1ccc2c(c1)C(=O)N(C)[C@H]1CC[C@@H](CC(=O)NCCOC)O[C@@H]1CO2 | inactive |
| C/C=C/c1ccc([C@@H]2[C@@H](CNC(=O)c3ccncc3)N(C(=O)CC)[C@H]2CO)cc1 | inactive |
